Data: PubChem BioAssay (NCATS)
Where “and” joins values, the source holds several entries; their conditions need not be identical. Equal values may be shown once. Inconclusive results are not listed. Calls of active or inactive are those of the source. Unless noted, calls follow the shape of the dose curve; as a rule, active = well fitted curve in the direction sought with a large enough effect; inconclusive = small, poorly fitted or top-dose-only effect, or another doubt; inactive = no such curve, though single readings can be large; an effect the other way counts as inactive or inconclusive. Where a SMILES comes first, the peptide text is derived from it. Bridges are numbered along the chain shown (N, C = ends). [ ]: non-standard residue; d: D form. Orn = NCCC[C@H](N)C(=O)O; Mpa = O=C(O)CCS

Legend:
[1] = qHTS Assay for Identifying Gametocytocidal Compounds (AID 743244);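 also: % is scaled to controls: 0 for no effect and ±100 for the full control effect; actives lower the fluorescent signal which means gametocytes are killed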; settings: P. falciparum 3D7 stage III-V gametocytes, alamarBlue, 72 h; max response: stronger effect = lower value
Procedure, shortened: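 In this qHTS viability screen, late-stage 3D7 gametocytes are incubated with compound for 72 h, then with alamarBlue for 24 h; reduced resorufin fluorescence marks killing.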

[2] = P-glycoprotein substrates identified in KB-8-5-11 adenocarcinoma cell line, qHTS therapeutic library screen (AID 1346987); also: nearly all actives have a fitted effect of over 65% in size; also: potency is read from the fitted curve at half-maximal effect
Procedure, shortened: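 KB-8-5-11, a colchicine-selected P-gp-overexpressing KB-3-1 subline, was grown without colchicine for the assay. Cells were seeded at 500 cells/well, dosed in concentration-response and incubated 72 h at 37 degree C, 5% CO2. Viability was read by CellTiter-Glo luminescence.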

[3] = qHTS assay for cell viability of HEK293 cells (AID 743288); settings: ATP luminescence (CellTiter-Glo), 18 h, stronger effect = lower value; also: % is scaled to controls: 0 for no effect and ±100 for the full control effect; nearly all actives have a fitted effect of over 50% in size
Procedure, shortened: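 Parental HEK293 cells were seeded at 2,000 cells/well, rested at least 5 h at 37 C, then exposed to compounds in DMSO for 18 h at 37 C. Viability was read as ATP-dependent luciferase luminescence after 30 min at room temperature.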

[4] = qHTS assay for cell viability of the p53RE-bla HCT-116 cell line (AID 743292); also: % is scaled to controls: 0 for no effect and ±100 for the full control effect; nearly all actives have a fitted effect of over 55% in size
Procedure, shortened: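 Compound-exposed HCT-116 (p53RE-bla) cells, 4,000 per well, were kept 16 h at 37 C following a 5 h preincubation. Cell number was estimated from total ATP by CellTiter-Glo luminescence read after 30 min at room temperature.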

[5] = qHTS profiling of the MIPE4 collection as inhibitors of Plasmodium falciparum (3D7) proliferation (AID 743344; call rule not given here;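 also: scaled between DMSO vehicle wells and 0.29 µM artemisinin as full inhibition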); settings: P. falciparum 3D7 in erythrocytes, SYBR Green DNA fluorescence, 72 h; at 28.5 µM (top of the series)
Procedure, shortened: (§1)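 Erythrocytes infected with P. falciparum (0.3% parasitemia, 2.5% hematocrit) incubated with compounds 72 h at 37 C, 5% CO2. Lysis with saponin/Triton buffer containing SYBR Green I, overnight at room temperature in the dark; DNA fluorescence (485/535 nm) normalised to 0.29 uM artemisinin and DMSO.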

[6] = qHTS profiling of the MIPE4 collection as inhibitors of Plasmodium falciparum (DD2) proliferation (AID 743345; call rule not given here); settings: P. falciparum Dd2 in erythrocytes, SYBR Green DNA, 72 h; at 28.5 µM (top of the series)
Procedure, shortened: as §1

[7] = qHTS profiling of the MIPE4 collection as inhibitors of Plasmodium falciparum (DD2) proliferation (Rep 2) (AID 743346; call rule not given here); settings: P. falciparum Dd2 in erythrocytes, SYBR Green DNA, 72 h; at 28.5 µM (top of the series)
Procedure, shortened: as §1

[8] = qHTS profiling of the MIPE4 collection as inhibitors of Plasmodium falciparum (HB3) proliferation (AID 743347; call rule not given here;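 also: plate controls were DMSO vehicle wells for no effect and artemisinin wells for full effect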); settings: P. falciparum HB3 in erythrocytes, SYBR Green DNA, 72 h; at 28.5 µM (top of the series)
Procedure, shortened: as §1

CCOc1ccc(C[C@H]2NC(=O)CCSSC[C@@H](C(=O)N3CCC[C@H]3C(=O)N[C@@H](CCCN)C(=O)NCC(N)=O)NC(=O)[C@H](CC(N)=O)NC(=O)[C@H]([C@@H](C)O)NC(=O)[C@H]([C@@H](C)CC)NC2=O)cc1 ([Mpa][dY](Et)ITNCP[Orn]G-NH2; disulfide 1-6)
max response [1]: 12.3% (inactive) | Potency [2]: inactive

O=P(O)(O)C(O)(Cc1cnc2ccccn12)P(=O)(O)O
max response [1]: -4.82% (inactive) | Potency [2]: inactive

C1CNCCN1
max response [1]: -4.23% (inactive) | Potency [2]: inactive

CCCOc1ccc2nc(NC(=O)OC)sc2c1
max response [1]: -5% (inactive) | Potency [2]: 5.8 µM (active)

O.O=C([O-])CC([S-])C(=O)[O-].[Au+].[Na+].[Na+] (configuration not stated)
max response [1]: -19.1% (inactive) | Potency [2]: inactive

CNC[C@@H]1CC[C@@H](N)[C@@H](O[C@H]2[C@H](O)[C@@H](O[C@H]3OC[C@](C)(O)[C@H](NC)[C@H]3O)[C@H](N)C[C@@H]2N)O1
max response [1]: -11.2% (inactive) | Potency [2]: inactive

O=C(Cn1cnnn1)N[C@@H]1C(=O)N2C(C(=O)O)=C(CSc3nncs3)CS[C@H]12
max response [1]: 1.4% (inactive) and 3.1% (inactive) | Potency [2]: inactive

Cc1cc(Nc2ccccc2C(=O)O)ccc1Cl
max response [1]: -23.6% (inactive) | Potency [2]: inactive

CCOC(=O)[C@H](CCc1ccccc1)N[C@H]1CCCN2CCC[C@@H](C(=O)O)N2C1=O
max response [1]: -15.1% (inactive) | Potency [2]: inactive

COc1cc2c(c(OC)c1OC)-c1c(cc3c(c1OC)OCO3)C[C@@H](C)[C@](C)(O)C2
max response [1]: 3.46% (inactive) and 15.8% (inactive) | Potency [2]: inactive

Cc1c(O)cc2c(c1C)O[C@](C)(CCC[C@H](C)CCC[C@H](C)CCCC(C)C)CC2
max response [1]: -0.611% (inactive) | Potency [2]: inactive

c1cnc2cc3c(cc2n1)[C@@H]1CNC[C@H]3C1
max response [1]: 0.0621% (inactive) | Potency [2]: inactive

O=C[C@H](O)[C@@H](O)[C@H](O)[C@H](O)CO
max response [1]: -1.25% (inactive) | Potency [2]: inactive

COC[C@H](c1ccc(C(F)(F)F)cc1)N1CCN(C2(C)CCN(C(=O)c3c(C)ncnc3C)CC2)C[C@H]1C
max response [1]: -5.74% (inactive) | Potency [2]: inactive

C=Cc1ccccc1
max response [1]: 5.81% (inactive) | max response [3]: 4.36% (inactive) and 2.49% (inactive) | outcome [4]: inactive | Potency [2]: inactive

N[C@@H](C(=O)N[C@H]1C(=O)N2C(C(=O)O)=C(Cl)CC[C@H]12)c1ccccc1
parasite growth, % of DMSO control [5]: 101% | parasite growth remaining, % of DMSO control (lower = more inhibition) [6]: 100% | parasite growth, % of control (lower = inhibition) [7]: 78.4% | growth, % of control [8]: 104% | Potency [2]: inactive
